# Test results: PubChem BioAssay (NCI)
# About 83,000 compounds went through this panel and 20% of them were active in at least one assay; those are over-represented in the sample as a whole.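 Percent growth is the endpoint: 0 to 100 indicates growth inhibition (40 means 60% inhibition), 0 means no net growth, and negative values indicate cell death.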 Values without a mark were called inactive. Activity calls are given as the source filed them. The calls were made as follows: active = growth percent below 10; inactive = the rest.
# Key:
# Assay in all cases: NCI-60 one-dose screen, 48 h (100 = growth as untreated, 0 = no growth, -100 = all killed)
# Conditions in all cases: 10 µM
# HT29 colon = tested on: HT29 colon
# SNB-75 CNS = tested on: SNB-75 CNS
# SNB-19 CNS = tested on: SNB-19 CNS
# U251 CNS = tested on: U251 CNS
# PC-3 prostate = tested on: PC-3 prostate
# SK-MEL-5 melanoma = tested on: SK-MEL-5 melanoma
# UACC-62 melanoma = tested on: UACC-62 melanoma
# LOX IMVI melanoma = tested on: LOX IMVI melanoma
# SK-MEL-28 melanoma = tested on: SK-MEL-28 melanoma
# SK-MEL-2 melanoma = tested on: SK-MEL-2 melanoma
SMILES,growth (HT29 colon),growth (SNB-75 CNS),growth (SNB-19 CNS),growth (U251 CNS),growth (PC-3 prostate),growth (SK-MEL-5 melanoma),growth (UACC-62 melanoma),growth (LOX IMVI melanoma),growth (SK-MEL-28 melanoma),growth (SK-MEL-2 melanoma)
COc1ccc(NC(=O)CSc2nc3ccccc3c(=O)n2CCc2ccccc2)cc1,110%,28.7%,59.4%,71.4%,106%,86.6%,89.8%,92.9%,91.6%,121%
O=[N+]([O-])c1cccc(N=Cc2ccc3c(c2)OCO3)c1,105%,96.7%,130%,97.1%,106%,111%,105%,91.4%,117%,98.1%
O=C(Nc1ccncc1)C(=O)c1cn(S(=O)(=O)c2ccc(F)cc2)c2ccccc12,1.81% (active),45%,67.2%,19.4%,27.4%,17.7%,36.1%,38.3%,56.1%,11.2%
Cc1ccc2oc3nc(C)c(C(=O)NCc4ccccc4)cc3c(=O)c2c1,95%,88%,83.2%,79%,93.5%,76.9%,25.6%,68.8%,78.1%,8.63% (active)
CC(=O)c1cc(Br)ccc1O,116%,106%,109%,108%,93.5%,104%,104%,103%,105%,106%
CCOC(=O)C(CSC(c1ccccc1)(c1ccccc1)c1ccccc1)NC(=O)C(CSC(c1ccccc1)(c1ccccc1)c1ccccc1)NC(c1ccccc1)(c1ccccc1)c1ccccc1 (stereo not given),113%,86.8%,107%,97.3%,102%,98.6%,113%,99.6%,99.8%,115%
CS(=O)(=O)Nc1ccc(Nc2c3ccccc3nc3cc(N)ccc23)cc1,55.9%,38.8%,22.2%,3.29% (active),51.3%,5.37% (active),40.2%,23.4%,42.3%,25.1%
COc1cc(-c2cc(/C=C/C(=O)c3ccc(F)c(F)c3)[nH]n2)cc(OC)c1OC,53.7%,56.7%,67.8%,41.5%,11.7%,75.6%,51.4%,55.9%,73.4%,83.1%
COc1ccc(-c2nc3sc(C4CC4)nn3c2/C=C2/C(=O)Nc3ccc(OC)cc32)cc1,73.2%,-2.41% (active),66.8%,72.8%,58.1%,52.8%,44%,52.1%,24.9%,49.6%
CCN(CC)CCCC(C)Nc1ccc2ccc(Cl)cc2n1 (stereo not given),86.1%,77%,104%,92.7%,90.5%,97.7%,103%,95%,106%,117%
O=C1N=NC2=C1c1c3ccccc3c(O)n1CC2,103%,103%,96.3%,105%,86.2%,112%,96.4%,105%,108%,110%
COc1cccc(-c2cc(-c3cccc(NS(C)(=O)=O)c3)nc(N)c2C#N)c1O,12.6%,-16.4% (active),42.3%,30.9%,16.6%,11.9%,52.9%,46.6%,76.7%,69%
Clc1ccc2c(NCCCNc3nccc(Nc4ccc(Br)cc4)n3)ccnc2c1,-80.3% (active),-93.9% (active),-8.34% (active),-98.3% (active),-33.4% (active),-100% (active),-87.9% (active),-85.8% (active),-97.2% (active),-96.7% (active)
COc1cc(Nc2ccnc(NCCCNc3ccnc4cc(Cl)ccc34)n2)cc(OC)c1,-31.9% (active),-58.6% (active),2.03% (active),-64.4% (active),26.1%,-100% (active),-82.5% (active),-82.5% (active),-100% (active),-81.6% (active)
Cc1cc(Nc2ccc(Cl)cc2)nc(NCCCNc2ccnc3cc(Cl)ccc23)n1,-91.4% (active),-94.9% (active),-14.3% (active),-91.3% (active),-19.4% (active),-99.8% (active),-80.2% (active),-83.8% (active),-99.8% (active),-93.4% (active)
Cc1ccc(C(=O)N2C/C(=C/c3ccccc3)C(=O)/C(=C/c3ccccc3)C2)cc1,-17.9% (active),67.9%,83%,47%,65.3%,58.9%,76.9%,-24.5% (active),79.8%,80.2%
COc1ccc(NC(=O)Cc2nc3nc4sc(C)c(C)c4c(=O)n3[nH]2)cc1,94.1%,101%,105%,91.2%,95.9%,86.7%,107%,89.7%,115%,103%
N#Cc1ncc(-c2ccc(C(F)(F)F)cc2)c(NCc2cc(C(F)(F)F)cc(C(F)(F)F)c2)n1,9.29% (active),37.9%,29.8%,27.3%,1.54% (active),75.3%,19.4%,14.9%,39.3%,-2.7% (active)
COc1cc2cc3c(nc2cc1OC)CCN3Cc1ccc(NC(=O)c2ccc(Cl)c(C(F)(F)F)c2)cc1,105%,61.7%,86.6%,84.6%,69.6%,85%,79.9%,89.9%,97.9%,108%
CCCCCCCCCCCCCCCCCC(=O)OCCCCCCC,102%,98.3%,116%,100%,92.9%,110%,110%,96.5%,122%,127%
Fc1ccc(-c2nnc(-c3c(-c4ccc(F)cc4)nc4ccccn34)o2)cc1,79.2%,37.4%,92.8%,81.2%,84.6%,80.4%,92.2%,65.4%,85%,120%
CCCCCCN(CCCCCC)CC(O)c1ccc2c3c(cccc13)CC2 (stereo not given),-4.58% (active),120%,82.4%,49.5%,51.5%,59.7%,65.2%,21.4%,71.7%,55.8%
O=[N+]([O-])c1ccc(Oc2cc(Cl)c(Cl)cc2Cl)c(C(F)(F)F)c1,105%,89.4%,111%,97.9%,92.1%,96%,97%,99.2%,101%,94.3%
O=C(O)C(SC(C(=O)O)c1ccccc1)c1ccccc1 (stereo not given),103%,85.6%,104%,98.8%,105%,111%,95.5%,99.4%,102%,103%
COc1ccc(OC)c(/C=C/c2nnc(Nc3ccc(Cl)cc3)o2)c1,76.9%,15.8%,84.9%,41.8%,74.9%,69.8%,75.8%,67.7%,92.1%,101%
O=C(Nc1nc(-c2ccccc2Cl)cs1)c1cc(-c2ccc(Cl)cc2)nc2ccc(Cl)cc12,6.1% (active),20.6%,39%,12.5%,20.8%,-25.4% (active),37.5%,15%,53.5%,10.7%
COc1ccc2c(c1)sc1nc(-c3ccccc3)c(-c3ccc(O)c(OC)c3)n12,21.5%,77.6%,80.4%,41.7%,82.3%,55.5%,66.2%,61.5%,73.6%,49.8%
